# HEK293 tox: qHTS of GLP-1 Receptor Inverse Agonists: Cytotox Screen; Potency, µM (series often up to 38.3 µM), without a hit: top-dose activity change, negative = inhibition, most hits filed as inhibitors; 0.13% of 410,000 active; HEK293 cAMP-luciferase reporter cells, luminescence, 24 h;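 note: loss of luciferase light is scored as toxicity; potency is the fitted concentration of half-maximal effect; % is set by controls: 0 for no effect and ±100 for the full control effect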
#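 Compound-treated cells are incubated 24 hr at 37 deg C under 5% CO2 after a 12 hour attachment period, then luciferase detection reagent is added and luminescence is measured following 12 min at room temperature; lowered signal indicates toxicity.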
# GLP-1R agonist: qHTS of GLP-1 Receptor Agonists | Potency, µM (highest dose often 45.6 µM), inactives show at the highest dose activation, actives largely listed as activators | HEK293 GLP-1R CRE-luciferase, luminescence, 4-6 h; cells express a hypersensitive GLP-1R form | Glucagon-like peptide 1 receptor (Homo sapiens), P43220 | 0.007% of 380,000 active; note: potency is the fitted concentration of half-maximal effect; % of control where 0% means no effect
# Target sequence (P43220 whole entry, looked up): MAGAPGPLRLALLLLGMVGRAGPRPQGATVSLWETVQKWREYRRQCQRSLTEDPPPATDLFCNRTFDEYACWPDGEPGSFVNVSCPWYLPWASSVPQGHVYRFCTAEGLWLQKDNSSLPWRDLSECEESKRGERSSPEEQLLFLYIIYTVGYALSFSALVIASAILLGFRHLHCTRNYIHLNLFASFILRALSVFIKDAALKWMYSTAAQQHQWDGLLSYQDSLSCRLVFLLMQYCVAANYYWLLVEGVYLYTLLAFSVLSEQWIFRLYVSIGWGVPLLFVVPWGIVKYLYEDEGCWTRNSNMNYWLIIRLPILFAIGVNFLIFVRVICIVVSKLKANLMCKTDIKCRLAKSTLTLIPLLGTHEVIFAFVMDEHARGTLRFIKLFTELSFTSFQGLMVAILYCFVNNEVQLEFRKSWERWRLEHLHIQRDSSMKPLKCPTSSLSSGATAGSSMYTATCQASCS
# KCNH2 WT inh: qHTS for Inhibitors of KCHN2 3.1: Wildtype qHTS; Voltage-gated inwardly rectifying potassium channel KCNH2 (Homo sapiens), Q12809; U2OS, BacMam KCNH2, thallium flux FluxOr; stronger effect = lower value; activity change, % at 1.84 µM; 0.37% of 340,000 active; AID 720551, 2013;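 active = maximum activity change below -70%; inconclusive = maximum activity change between -70% and -50%; inactive = maximum activity change above -50%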; note: % is set by controls: 0 for no effect and ±100 for the full control effect
#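 U2OS cells were transduced with wild-type KCNH2 virus (2.03 x 10^8 / mL) for 4 h at room temperature, then cultured overnight at 37 C. Thallium flux was read with FluxOr dye. Rate constants were normalized to DMSO controls.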
# GLS inhibitor: qHTS for Inhibitors of Glutaminase (GLS) | Glutaminase kidney isoform, mitochondrial (Homo sapiens), O94925 | GLS enzymatic activity, qHTS titration | Potency, µM (series often up to 45.5 µM), for inactives: at the highest dose activity change, negative = inhibition, usual class: inhibitors | 0.21% of 410,000 active | AID 624170, 2012; note: potency is the fitted concentration of half-maximal effect; % is set by controls: 0 for no effect and ±100 for the full control effect
#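 Assay buffer: 45 mM KH2PO4 pH 8.2, 0.02% Tween-20. hKGA acts on L-glutamine (1 mM solution added); product glutamate is reported by an oxidase/peroxidase Amplex Red coupling, with fluorescence taken at baseline and 30 min.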
# GLP-1R inv ag: qHTS of GLP-1 Receptor Inverse Agonists (Inhibition Mode); HEK293 GLP-1R CRE-luciferase, luminescence, 24 h; GLP-1R form is constitutively active; Potency, µM (titrated, usually from 38.3 µM), inactives show at the highest dose activity change, negative = inhibition, actives largely listed as inhibitors; 1.6% of 410,000 active; AID 624417, 2012; note: potency is the fitted concentration of half-maximal effect; % is set by controls: 0 for no effect and ±100 for the full control effect; nearly all actives have a fitted effect of over 55% in size
#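 Readout was luciferase luminescence, measured 12 min after detection reagent at room temperature. Beforehand, GLP-1R reporter HEK293 cells had sat 12 h, then received compounds for 24 hr at 37 deg C.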
# KCNH2 3.1 inh: qHTS for Inhibitors of KCHN2 3.1: Mutant qHTS | U2OS KCNH2 3.1, thallium flux FluxOr; stronger effect = lower value | activity change, % (tested at about 1.8 µM) | 0.95% of 340,000 active | AID 720553, 2013;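 active = maximum activity change below -70%; inconclusive = maximum activity change from -70% to -50%; inactive = maximum activity change above -50%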;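 note: thallium influx rate constant from kinetic fluorescence after stimulation buffer; % is set by controls: 0 for no effect and ±100 for the full control effect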
#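 Thallium flux read-out: FluxOr dye with Red40 quencher in HBSS/HEPES, 45 min at RT. Rate constants from kinetic reads were normalized to positive and negative DMSO controls. Cells: U2OS virally expressing the 3.1 isoform.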
# Starred values were filed as active, the others as inactive; i = inactive; ? = inconclusive; nt = not tested or not shown; ! = not confirmed by another sample. Shown are actives, neighbours in structure and some others; about 2.8% of the full set was active somewhere. Unless noted, calls come from the whole dose curve; as a rule, active = well fitted curve in the direction sought with a large enough effect; inconclusive = small, poorly fitted or top-dose-only effect, or another doubt; inactive = no such curve, though single readings can be large; an effect the other way counts as inactive or inconclusive.
SMILES,HEK293 tox,GLP-1R agonist,KCNH2 WT inh,GLS inhibitor,GLP-1R inv ag,KCNH2 3.1 inh
CCn1c(=O)c2sccc2n2c(CCCC(=O)N3CCN(c4ccc(OC)cc4)CC3)nnc12,4.8%,nt,nt,1.9%,21.1%,nt
Cn1c(NCCO)nc2c1c(=O)n(Cc1ccccc1Cl)c(=O)n2C,0.1%,nt,nt,5.01µM*,6.0%,nt
CC(C)C[C@@H]1NC(=O)[C@H](Cc2ccccc2)N(C)C(=O)[C@H](C)NC(=O)c2ccccc2NC(=O)[C@H](Cc2ccc(O)cc2)N(C)C1=O,?,-4.1%,13.3,-1.3%,10µM*,-10.4
CC(SCc1ccccc1)C(=O)N/N=C/c1cc2c(cc1Br)OCO2 (centres undefined),76.0%,1.1%,4.3,-0.4%,10µM*,7.8
Cc1ccc(NC(=O)c2cc(S(=O)(=O)NCCc3ccc(Cl)cc3)ccc2F)cc1,-14.2%,nt,nt,-9.6%,11.2µM*,nt
CCOc1ccccc1NC(=O)Cn1c(=O)n(C(C)C)c(=O)c2oc3ccccc3c21,17.1%,nt,nt,-13.3%,-5.0%,nt
Cn1cc(S(=O)(=O)N2CCCC2)cc1C(=O)N1CCN(c2ccccc2)CC1,19.9%,-5.0%,-3.9,16.9%,-4.0%,-7.7
O=C(NCCc1ccccc1Cl)c1ccc2c(c1)nc1n2CCCCC1,5.2%,nt,nt,9.9%,12.6µM*,nt
COc1ccc(NC(=O)c2cc(Cl)ccc2NC(=O)c2ccco2)c(OC)c1,?,-10.9%,-81.8*,0.5%,-15.2%,-70.1*
O=[N+]([O-])c1ccc(S(=O)(=O)N(CC(O)CN2CCCCC2)c2ccccc2)cc1 (centres undefined),0.7%,-1.8%,14.0,-4.7%,2.0%,-14.9
COc1cccc(NC(=O)c2ccnc(N3CCC(C(=O)NCc4ccccc4OC)CC3)c2)c1,23.4%,6.0%,-1.0,-0.4%,6.8%,-108.8*
Cc1c(C)n(CCN(C)C)c2ncnc(NCc3ccccc3)c12,4.5%,9.0%,12.8,-1.9%,7.7%,-3.0
CCOc1ccc(NC(=O)CCc2nc3cccnc3n2Cc2ccc(OC)cc2)cc1,0.5%,nt,nt,6.9%,1.1%,nt
COC(=O)/C=C1\OCc2cc(OC)c(OCc3ccccc3)cc21,9.5%,nt,nt,nt,3.2%,nt
CN1C[C@@H]2C(c3ccc(C(F)(F)F)cc3)C3(c4cccnc4)CC2(C3)[C@H]1c1ccccc1 (some centres undefined),7.2%,-0.5%,-7.8,5.3%,?,-84.8*
CCC(=O)N/C(N)=N/c1nc2ccccc2o1,-9.9%,6.7%,3.2,-1.1%,-12.8%,11.4
CCOC(=O)c1cccc(Nc2ncnc3ccc(C)cc23)c1,-15.7%,4.4%,12.7,-3.0%,11.2µM*,-84.7*
CC(=O)c1cccc(NC(=O)c2ccc(Cl)c(S(=O)(=O)N3CCOCC3)c2)c1,-1.0%,nt,nt,-4.0%,1.2%,nt
CN(C)c1cc(N/N=C/c2ccc(Cl)cc2)nc(N(C)C)n1,?,-0.7%,-2.6,-3.0%,2.51µM*,?
O=S1(=O)CCS(=O)(=O)C1c1ccccc1,?,-8.6%,-1.7,-9.8%,11.2µM*,0.5
Cc1c(CC(=O)N2CCCCC2)c(=O)oc2cc3occ(C(C)(C)C)c3cc12,7.2%,nt,nt,-3.6%,6.5%,nt
Cc1nn(CC(=O)NCCc2ccccc2)c(=O)c2nn(-c3ccccc3)c(C)c12,3.9%,nt,nt,-13.7%,-4.4%,nt
COc1c(OC)c(O)c2c(=O)c(O)c(-c3ccccc3)oc2c1OC,-14.0%,-2.7%,-0.3,25.7%,?,6.7
Cc1cccc(N2CCN(C(=O)CCS(=O)(=O)c3ccc(Br)cc3)CC2C)c1 (centres undefined),9.6%,4.6%,1.1,0.0%,?,-18.1
COc1ccccc1/C=C1/C(=O)N(c2ccc([N+](=O)[O-])cc2)N=C1C,-20.5%,4.4%,-5.5,15.4%,-11.0%,-79.7*
SMILES,HEK293 tox,GLP-1R agonist,KCNH2 WT inh,GLS inhibitor,GLP-1R inv ag,KCNH2 3.1 inh
CC1=NN(/C(=N\c2nnc(C)s2)Nc2ccc(C)cc2)[C@H](c2ccc(C)cc2)S1,-13.3%,-2.4%,3.0,17.7%,10µM*,7.9
O=C(NNc1ccc(Cl)cc1)c1c(F)cccc1Cl,-6.8%,0.4%,-3.8,?,?,-13.6
Nn1c(-c2ccccn2)nnc1-c1ccccn1,13.0%,11.4%,1.5,2.4%,23.6%,7.7
COc1ccccc1-n1cnnc1SCC(=O)NC1CCCCC1,3.0%,-6.9%,-10.9,1.3%,10.0%,-11.5
CCOC(=O)n1cc(-c2cnc(CNC(=O)C(C)(c3ccccc3)c3ccccc3)o2)c2ccccc21,3.5%,13.3%,-40.4,-2.7%,?,-72.6*
CC(C)N(C(=O)CSc1nc2ccccc2n1Cc1ccccc1F)C(C)C,-3.3%,4.4%,-2.3,-3.0%,2.24µM*,-9.7
Clc1ccccc1OCCN1CCC(Cc2ccccc2)CC1,?,2.1%,16.5,1.3%,?,-23.6
CC(=O)Nc1ccc2c(=O)n(-c3ccccc3)sc2c1,1.5%,8.5%,-27.2,6.31µM*,6.1%,-4.2
CCCC(O)(CCC)C(=O)NNc1ccc(C)cc1,-15.1%,10.2%,-1.0,35.0%,?,5.9
CC(=O)OCC(=O)N1CCN(c2ccc([N+](=O)[O-])cc2)CC1,?,7.9%,2.8,-1.0%,4.4%,5.3
Cc1ccc(Nc2c([N+](=O)[O-])c(=O)oc3ccccc23)cc1C,-29.6%,3.0%,20.1,8.8%,?,-75.3*
CNC(=O)C[C@@H](N)C(=O)N[C@@H](C(=O)N[C@@H]1C(=O)N2[C@@H]1SC(C)(C)[C@@H]2C(=O)O)c1ccc(O)cc1,nt,-0.9%,nt,-9.9%,nt,nt
CCC(CC)NCc1ccc2c(c1)c1ccccc1n2CC,?,-5.1%,nt,-8.0%,4.47µM*,2.8
Cc1cc(-c2ccc(N=Nc3ccc4c(S(=O)(=O)O)cc(S(=O)(=O)O)c(N)c4c3O)c(C)c2)ccc1N=Nc1ccc2c(S(=O)(=O)O)cc(S(=O)(=O)O)c(N)c2c1O,nt,-2.9%,nt,14.1µM*!,nt,nt
CC1CC(C)CN(C(=O)c2ccc3c(c2)N(Cc2ccccc2)CCS3)C1 (centres undefined),-16.0%,19.1%,0.5,19.2%,11.2µM*,0.8
